Experimental data: PubChem BioAssay (NCATS)
Results filed as inconclusive are left out. A call without a number means that no potency is given here. Activity calls are given as the source filed them. Calls follow the shape of the dose curve; as a rule, active = well fitted inhibition curve with a large enough effect; inconclusive = small, poorly fitted or top-dose-only effect; inactive = no such curve, though single readings can be large or run the other way.

Tested on: Zika virus NS2B-NS3 protease (linked construct)
Assay: Primary screen NINDS Rhodamine qHTS for Zika virus inhibitors (AID 1347160); also: nearly all actives have a fitted effect of over 55% in size
Outline: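 Rhodamine110-peptide cleavage (1.5 µM substrate) by 25 nM linked NS2B-NS3 enzyme at pH 8.0 (Tris, Tween 20), after 15 min RT preincubation with compounds; 15-min fluorescence change normalized to controls and Hill-fitted.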

| SMILES | Potency |
| --- | --- |
| N#Cc1ccc(-c2ccc(S(=O)(=O)Nc3cccc(N)n3)cc2)cc1 | inactive |
| CC1(C)CC[C@]2(C(=O)O[C@@H]3O[C@H](CO)[C@@H](O)[C@H](O)[C@H]3O)CC[C@]3(C)C(=CCC4[C@@]5(C)CC[C@H](O[C@@H]6O[C@H](C(=O)O)[C@H](O)[C@H](O)[C@H]6O)C(C)(C)C5CC[C@]43C)[C@@H]2C1 (some centres undefined) | inactive |
| O=C(Nc1ccc(-n2nc(C(F)(F)F)cc2C(F)(F)F)cc1)c1ccncc1F | inactive |
| CCN(CC)C(=O)c1ccc(Nc2nc(OCC3CCCCC3)c3[nH]cnc3n2)cc1 | inactive |
